# Experimental data reported in PubChem BioAssay (NCATS).
# Values joined by “and” are separate entries in the source; they are usually repeats but may differ in a detail not shown here. Equal entries are not always repeated. Records with an inconclusive call do not appear. Where a call stands in place of a potency, no number is given. More than one record can exist for a structure, and the calls need not agree. Values without a mark were called inactive. Active and inactive are the calls of the source. Calls come from the whole dose curve; as a rule, active = well fitted curve in the direction sought with a large enough effect; inconclusive = small, poorly fitted or top-dose-only effect, or another doubt; inactive = no such curve, though single readings can be large; an effect the other way counts as inactive or inconclusive.
# What was measured:
# CASKI = assay: Primary qHTS to identify gynecologic anti-cancer compounds using libraries of approved drugs and bioactive compounds (AID 1345084); settings: Gynecologic cancer cell panel viability, ATPlite luminescence, 48 h; series mostly up to 57.5 µM; note: nearly all actives have a fitted effect of over 55% in size
# Summary of the method: (§1)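 In this quantitative HTS, cell killing is estimated from loss of ATP-dependent luciferase light. Cells see five compound concentrations over a 48 h exposure.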
# Es-2 = assay: as above; settings: Gynecologic cancer cell panel viability, ATPlite luminescence, 48 h; series mostly up to 57.5 µM
# Summary of the method: as §1
# HeLa = assay: as above; settings: Gynecologic cancer cell panel viability, ATPlite luminescence, 48 h; series mostly up to 57.5 µM
# Summary of the method: as §1
# Hek293T = assay: as above; settings: Gynecologic cancer cell panel viability, ATPlite luminescence, 48 h, control line for the selectivity index; series mostly up to 57.5 µM
# Summary of the method: as §1
# JEG-3 = assay: as above; settings: Gynecologic cancer cell panel viability, ATPlite luminescence, 48 h; series mostly up to 57.5 µM
# Summary of the method: as §1
# OV90 = assay: as above; settings: Gynecologic cancer cell panel viability, ATPlite luminescence, 48 h; series mostly up to 57.5 µM
# Summary of the method: as §1
# PA-1 = assay: as above; settings: Gynecologic cancer cell panel viability, ATPlite luminescence, 48 h; series mostly up to 57.5 µM
# Summary of the method: as §1
# SKOV3 = assay: as above; settings: Gynecologic cancer cell panel viability, ATPlite luminescence, 48 h; series mostly up to 57.5 µM
# Summary of the method: as §1
# Tov-21-G = assay: as above; settings: Gynecologic cancer cell panel viability, ATPlite luminescence, 48 h; series mostly up to 57.5 µM
# Summary of the method: as §1
# Tov112D = assay: as above; settings: Gynecologic cancer cell panel viability, ATPlite luminescence, 48 h; series mostly up to 57.5 µM
# Summary of the method: as §1
# [1] = Drug repurposing screens with cells derived from glioblastoma tumor samples (AID 1345199); settings: GBM patient neurospheres viability, ATP luminescence, 48 h; note: nearly all actives have a fitted effect of over 40% in size; note: potency is the fitted concentration of half-maximal effect
# Summary of the method: (§2)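 Primary testing used CD133+ neurospheres from four GBM patients, seven concentrations, 48 h exposure and ATP-based viability; confirmation added three slower-growing patient lines.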
# astro = assay: as above; settings: viability, ATP luminescence, 48 h; series mostly up to 45.9 µM
# Summary of the method: as §2
# [2] = at 45.9 µM (top of the series), tumour line B
# [3] = at 45.9 µM (top of the series), tumour line D
# [4] = at 46 µM (top of the series), tumour line A
# [5] = at 46.1 µM (top of the series), tumour line C
compound,measurement,setting,value
CCCCc1ncc(/C=C(\Cc2cccs2)C(=O)O)n1Cc1ccc(C(=O)O)cc1,Potency,CASKI,inactive
same,Potency,Es-2,inactive
same,Potency,HeLa,inactive
same,Potency,Hek293T,inactive
same,Potency,JEG-3,inactive
same,Potency,OV90,inactive
same,Potency,PA-1,inactive
same,Potency,SKOV3,inactive
same,Potency,Tov-21-G,inactive
same,Potency,Tov112D,inactive
same,"activity, negative = cell killing",[1]; [2],-7.78%
same,"activity, negative = cell killing",[1]; [3],9.77%
same,"activity, negative = cell killing",[1]; [4],-19.8%
same,"activity, negative = cell killing",[1]; [5],-1.88%
same,Potency,astro,inactive
NC(=O)NC(=O)Cc1ccccc1,Potency,CASKI,inactive
same,Potency,Es-2,inactive
same,Potency,HeLa,inactive
same,Potency,Hek293T,inactive
same,Potency,JEG-3,inactive
same,Potency,OV90,inactive
same,Potency,PA-1,inactive
same,Potency,SKOV3,inactive
same,Potency,Tov-21-G,inactive
same,Potency,Tov112D,inactive
same,"activity, negative = cell killing",[1]; [2],5.96%
same,"activity, negative = cell killing",[1]; [3],3.38%
same,"activity, negative = cell killing",[1]; [4],-32.3%
same,"activity, negative = cell killing",[1]; [5],-5.24%
same,Potency,astro,inactive
O=c1[nH]c(=O)c2[nH]c(=O)[nH]c2[nH]1,"activity change, negative = cytotoxicity",CASKI,-0.141% [at 11.6 µM]
same,"activity change, negative = cytotoxicity",Es-2,-0.66% [at 11.6 µM]
same,"activity change, negative = cytotoxicity",HeLa,4.95% [at 11.6 µM]
same,"activity change, negative = cytotoxicity",Hek293T,6.53% [at 11.6 µM]
same,"activity change, negative = cytotoxicity",JEG-3,3.26% [at 11.6 µM]
same,"activity change, negative = cytotoxicity",OV90,21.7% [at 11.6 µM]
same,"activity change, negative = cytotoxicity",PA-1,8.45% [at 11.6 µM]
same,"activity change, negative = cytotoxicity",SKOV3,-14.3% [at 11.6 µM]
same,"activity change, negative = cytotoxicity",Tov-21-G,19.2% [at 11.6 µM]
same,"activity change, negative = cytotoxicity",Tov112D,-0.835% [at 11.6 µM]
same,"activity, negative = cell killing",[1]; [2],-17.6% and -20.9%
same,"activity, negative = cell killing",[1]; [3],16.7% and -10.4%
same,"activity, negative = cell killing",[1]; [4],-18.4% and -8.7%
same,"activity, negative = cell killing",[1]; [5],-21% and -10.6%
same,Potency,astro,inactive
O=Cc1ccccc1C=O,Potency,CASKI,inactive
same,Potency,Es-2,inactive
same,Potency,HeLa,inactive
same,Potency,Hek293T,inactive
same,Potency,JEG-3,inactive
same,Potency,OV90,inactive
same,Potency,PA-1,inactive
same,Potency,SKOV3,inactive
same,Potency,Tov-21-G,inactive
same,Potency,Tov112D,inactive
same,"activity, negative = cell killing",[1]; [5],-17%
same,Potency,[1]; tumour line D,35.5 µM (active)
CC/C=C(\C(=O)N[C@@H]1C(=O)N2C(C(=O)OCOC(=O)C(C)(C)C)=C(COC(N)=O)CS[C@H]12)c1csc(N)n1,Potency,CASKI,inactive
same,Potency,Es-2,inactive
same,Potency,HeLa,inactive
same,Potency,Hek293T,inactive
same,Potency,JEG-3,inactive
same,Potency,OV90,inactive
same,Potency,PA-1,inactive
same,Potency,SKOV3,inactive
same,Potency,Tov-21-G,inactive
same,Potency,Tov112D,inactive
same,"activity, negative = cell killing",[1]; [2],-9.61% and -1.73%
same,"activity, negative = cell killing",[1]; [3],-14.3% and 0.361%
same,"activity, negative = cell killing",[1]; [5],-12.1% and -5.64%
same,Potency,[1]; tumour line A,17.8 µM (active)
same,Potency,astro,inactive
CC(=O)Oc1c(C)c(C)c2c(c1C)CC[C@@](C)(CCC[C@H](C)CCC[C@H](C)CCCC(C)C)O2,Potency,CASKI,inactive
same,Potency,Es-2,inactive
same,Potency,HeLa,inactive
same,Potency,Hek293T,inactive
same,Potency,JEG-3,inactive
same,Potency,OV90,inactive
same,Potency,PA-1,inactive
same,Potency,SKOV3,inactive
same,Potency,Tov-21-G,inactive
same,Potency,Tov112D,inactive
same,"activity, negative = cell killing",[1]; [2],-3.11% and -14.8% and -20.3%
same,"activity, negative = cell killing",[1]; [3],-2.72% and -19.7% and -14.1%
same,"activity, negative = cell killing",[1]; [4],-21.7% and -44.1%
same,"activity, negative = cell killing",[1]; [5],-8.98% and 2.94% and -0.939%
same,Potency,astro,inactive
NC(=O)c1ncn([C@@H]2O[C@H](CO)[C@@H](O)[C@H]2O)c1N,Potency,CASKI,inactive
same,Potency,Es-2,inactive
same,Potency,HeLa,inactive
same,Potency,Hek293T,inactive
same,Potency,JEG-3,inactive
same,Potency,OV90,inactive
same,Potency,PA-1,inactive
same,Potency,SKOV3,inactive
same,Potency,Tov-21-G,inactive
same,Potency,Tov112D,inactive
same,"activity, negative = cell killing",[1]; [2],-9.5%
same,"activity, negative = cell killing",[1]; [3],-4.13%
same,"activity, negative = cell killing",[1]; [4],-19.7%
same,"activity, negative = cell killing",[1]; [5],-3.52%
same,Potency,astro,inactive
CC1=C(C/C=C(\C)CCC[C@H](C)CCC[C@H](C)CCCC(C)C)C(=O)c2ccccc2C1=O,Potency,CASKI,inactive
same,Potency,Es-2,inactive
same,Potency,HeLa,inactive
same,Potency,Hek293T,inactive
same,Potency,JEG-3,inactive
same,Potency,OV90,inactive
same,Potency,PA-1,inactive
same,Potency,SKOV3,inactive
same,Potency,Tov-21-G,inactive
same,Potency,Tov112D,inactive
same,"activity, negative = cell killing",[1]; [5],-10.9%
same,Potency,[1]; tumour line A,11.2 µM (active)
CC(=O)CCC(=O)O,Potency,CASKI,inactive
same,Potency,Es-2,inactive
same,Potency,HeLa,inactive
same,Potency,Hek293T,inactive
same,Potency,JEG-3,inactive
same,Potency,OV90,inactive
same,Potency,PA-1,inactive
same,Potency,SKOV3,inactive
same,Potency,Tov-21-G,inactive
same,Potency,Tov112D,inactive
same,"activity, negative = cell killing",[1]; [2],-11.2%
same,"activity, negative = cell killing",[1]; [3],-13.2%
same,"activity, negative = cell killing",[1]; [4],-21%
same,"activity, negative = cell killing",[1]; [5],-0.404%
same,Potency,astro,inactive
C#CCN(C)Cc1ccccc1,Potency,CASKI,inactive
same,Potency,Es-2,inactive
same,Potency,HeLa,inactive
same,Potency,Hek293T,inactive
same,Potency,JEG-3,inactive
same,Potency,OV90,inactive
same,Potency,PA-1,inactive
same,Potency,SKOV3,inactive
same,Potency,Tov-21-G,inactive
same,Potency,Tov112D,inactive
same,"activity, negative = cell killing","[1]; at 20 µM (top of the series), tumour line C",-8.08%
same,"activity, negative = cell killing","[1]; at 21.2 µM (top of the series), tumour line B",-12.4%
same,"activity, negative = cell killing","[1]; at 21.2 µM (top of the series), tumour line D",-7.66%
same,"activity, negative = cell killing","[1]; at 21.3 µM (top of the series), tumour line A",-32.1%
same,Potency,astro,inactive
NCC(=O)CCC(=O)O,Potency,CASKI,inactive
same,Potency,Es-2,inactive
same,Potency,HeLa,inactive
same,Potency,Hek293T,inactive
same,Potency,JEG-3,inactive
same,Potency,OV90,inactive
same,Potency,PA-1,inactive
same,Potency,SKOV3,inactive
same,Potency,Tov-21-G,inactive
same,Potency,Tov112D,inactive
same,"activity, negative = cell killing",[1]; [2],-16.2%
same,"activity, negative = cell killing",[1]; [3],-11%
same,"activity, negative = cell killing",[1]; [4],-11%
same,"activity, negative = cell killing",[1]; [5],-6.71%
same,Potency,astro,inactive
CCCOC(=O)c1ccccc1,Potency,CASKI,inactive
same,Potency,Es-2,inactive
same,Potency,HeLa,inactive
same,Potency,Hek293T,inactive
same,Potency,JEG-3,inactive
same,Potency,OV90,inactive
same,Potency,PA-1,inactive
same,Potency,SKOV3,inactive
same,Potency,Tov-21-G,inactive
same,Potency,Tov112D,inactive
same,"activity, negative = cell killing",[1]; [2],-11.5%
same,"activity, negative = cell killing",[1]; [3],1.56%
same,"activity, negative = cell killing",[1]; [4],-26.7%
same,"activity, negative = cell killing",[1]; [5],-15.4%
same,Potency,astro,inactive
